This note sets out measurements from PubChem BioAssay AID488890 (Southern Research Specialized Biocontainment Screening …, 2010).

About 1,300 (0.41%) of roughly 320,000 compounds were called active. Another 3% or so got no clear call; they are omitted. The rule behind the calls is not given here. The list is a sample of the results. Measured potencies and affinities stand elsewhere.

A short description of this experiment: growth inhibition of non-replicating M. tuberculosis (AID 488890).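 Note: plate controls were DMSO cells for no effect and high antibiotic wells for full effect.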 The settings on record: Mycobacterium tuberculosis non-replicating, at 25 µM, stronger effect = higher value.
For `Cc1cccn2c(CNC3CCCc4ccccc43)c(C(=O)N3CCOCC3)nc12` (configuration not stated), the inhibition was determined as 21.9%.

Regarding `CCn1c(C)nc2cc(S(N)(=O)=O)ccc21`, the inhibition was -15.1%.

Consider `CC(C)c1onc(C(=O)NCc2ccccc2)c1[N+](=O)[O-]`, for which the inhibition amounted to 44.9%.

For `Cc1cc(N2CCN(c3ccccc3)CC2)nc(N)n1`, the inhibition is -1.71%.

On to `Cc1cc(C)n(-c2nc3ccccc3nc2N2CCC(C)CC2)n1`, for which the inhibition amounted to 34%.

With `Cc1cc(Cl)nc(-n2nc(C)cc2C)n1`, the inhibition stood at 27.1%.

As for `CCCc1nc(C)cc(N2CCN(c3ccccc3)CC2)n1`, the inhibition was -3.49%.

For the compound `COc1ccccc1OCc1ccc(C(=O)NCC2CCCO2)cc1` (configuration not stated), the inhibition was determined as 1.26%.

On to `Cc1cccc(N2CCN(C(=O)c3ccc(CS(=O)Cc4cccc(Cl)c4)o3)CC2)c1C` (configuration not stated), for which the inhibition came out at 28.5%.

Turning to `Cn1nc(C(=O)NCCN2CCOCC2)c2ccccc2c1=O`, the inhibition was -5.46%.

Regarding `CC(=O)O/C(=C\c1cn(C(C)=O)c2ccccc12)C(=O)O`, the inhibition was -6.32%.

With `CC(=O)n1cc(C=C2C(=O)NC(=O)NC2=O)c2ccccc21`, the inhibition was found to be 0%.

In the case of `Cc1ccc2c(c1)N(C)/C(=C/c1cccc[n+]1CCO)S2`, the inhibition turned out to be 6.55%.

Take `O=C(O)Cc1ccc(NS(=O)(=O)c2c(Cl)cccc2Cl)cc1`: the inhibition was -11.9%.

As for `CC(C)(C)Nc1nc(N2CCCC2)nc(N2CCCC2)n1`, the inhibition is 59.5%.

For `CCNc1nc(N2CCCC2)nc(N2CCCC2)n1`, the inhibition was determined as 75.5%.

For the compound `CCOC(=O)[C@@H]1[C@H]2COc3cc(OC)ccc3[C@H]2N2C(=O)N(c3cccc(Cl)c3)C(=O)[C@]12C`, the inhibition amounted to 1.05%.

On to `O=C(NCCCN1CCOCC1)c1c(O)c2ccccc2[nH]c1=O`, for which the inhibition is -0.01%.

On to `COc1cc2[nH]c(=O)c(C(=O)NCCCN3CCOCC3)c(O)c2cc1OC`, for which the inhibition stood at 1.72%.

For the compound `CCc1ccc(C(=O)Nc2cc3c(cc2Cl)OCCCO3)cc1`, the inhibition came to 42%.

With `O=C(O)C1CCN(C(=O)CCN2C(=O)S/C(=C\c3ccccc3)C2=O)CC1`, the inhibition turned out to be 1.98%.

As for `CCCCn1c(=O)c(CCC(=O)OCC(=O)Nc2cc(Cl)ccc2OC)nc2ccccc21`, the inhibition was -2.09%.

As to `COC(=O)[C@H](CCSC)NC(=O)NCCc1ccc(F)cc1`, the inhibition is -16.4%.

On to `CCCCCn1c(=O)c2ccccc2n2c(=S)[nH]nc12`, for which the inhibition is -0.64%.

As to `CCCCn1c(=O)c2ccccc2n2c(=S)[nH]nc12`, the inhibition is -11.3%.

For the compound `Cc1ccccc1Sc1ncnc2onc(C)c12`, the inhibition stood at 5.13%.

For `COC(=O)c1ccccc1Sc1snnc1C`, the inhibition is -5.51%.

With `Cc1ccc(Sc2ncnc3onc(C)c23)cc1`, the inhibition came to 72.5%.

With `COc1ccc(Sc2ncnc3onc(C)c23)cc1`, the inhibition amounted to 58.2%.

On to `CN(C)S(=O)(=O)c1ccc(NC(=O)COC(=O)C2CC3CCCC(C2)C3=O)cc1` (configuration not stated), for which the inhibition turned out to be 14.8%.

Regarding `COc1ccc(-n2c(O)c(C=NCCCn3ccnc3)c(=O)[nH]c2=O)cc1`, the inhibition is -3.58%.

On to `Cc1cc(NC(=O)CN2CCN(c3ccccc3O)CC2)no1`, for which the inhibition stood at 3.86%.

`CCCCn1c(=O)c(C=Nc2cc([N+](=O)[O-])ccc2OC)c(O)n(CCCCl)c1=O`: the inhibition is 64%.

As to `CCCCN1CC(C(=O)NC2CCCCC2)CC1=O` (configuration not stated), the inhibition is -9.76%.

For the compound `CCOc1ccc2oc(C(=O)OCC(=O)NCc3ccc(OC)cc3)c(C)c2c1`, the inhibition came out at 26.4%.

Turning to `Cc1nn(C2CCS(=O)(=O)C2)c(Cl)c1/C=C/C(=O)OCC(=O)Nc1ccc2c(c1)OCO2` (configuration not stated), the inhibition is 3.18%.

For `O=C(c1cnn2c(C(F)(F)F)cc(-c3ccccc3)nc12)N1CCCCC1c1cccnc1` (configuration not stated), the inhibition amounted to 22.6%.

`Nc1ccc(-c2nc3ncccc3o2)c(O)c1`: the inhibition turned out to be 8.78%.

Regarding `O=C1OC(Oc2ccccc2)(c2ccccc2)c2ccccc21` (configuration not stated), the inhibition is -1.31%.

Regarding `COc1ccccc1COCC(O)CNCCc1ccc(C(F)(F)F)cc1` (configuration not stated), the inhibition was determined as 67.5%.

`OC(CNCc1ccccc1F)COc1cccc2ccccc12` (configuration not stated): the inhibition came to 29.3%.

For `COc1ccc(CCNCC(O)COc2cccc(Br)c2)cc1` (configuration not stated), the inhibition amounted to 45.7%.

On to `OC(CNCCc1ccccc1)COc1ccc(OCC(O)CNCCc2ccccc2)cc1` (configuration not stated), for which the inhibition was determined as 59.6%.

With `O=c1c2ccccc2nc(/C=C/c2ccc(F)cc2)n1-c1ccccn1`, the inhibition is -7.61%.

As to `Cc1ccnc(NC(=O)c2ccccc2NC(=O)c2ccccc2)c1`, the inhibition was determined as 7.95%.

As to `OCCCn1c(CCNc2nc(-c3ccc(F)cc3)cs2)nc2cc(C(F)(F)F)ccc21`, the inhibition is 26.8%.

Consider `c1ccc2cc(OCCOCCOc3ccc4ccccc4c3)ccc2c1`, for which the inhibition is -3.69%.

Consider `CN(C)CCOc1ccc2ccccc2c1`, for which the inhibition is -16.7%.

`COC(C(=O)Nc1ccc(S(=O)(=O)Nc2ccc(F)cc2)cc1)c1ccccc1` (configuration not stated): the inhibition amounted to 30.9%.

For the compound `CCOc1ccc(C(C(=O)NCC2CCCO2)N(C(=O)c2snc(C(N)=O)c2N)c2cccc(F)c2)cc1` (configuration not stated), the inhibition came to 3.71%.

Turning to `O=C(NCCCNC(=O)c1cnccn1)c1ccc(Cl)c(Cl)c1`, the inhibition is -0.84%.

On to `CCc1ccc(OCC(=O)NCCN(C)C)c(Br)c1`, for which the inhibition came to 5.23%.

As for `Cc1cc(Cl)ccc1OCC(=O)NNC(=O)c1cccnc1`, the inhibition was -9.52%.

`COc1ccccc1OCC(=O)NNC(=O)c1cnccn1`: the inhibition was 3.6%.

Take `COc1ccc(CC(=O)NNC(=O)COc2ccc(Br)cc2C)cc1OC`: the inhibition was -13.1%.

Regarding `Cc1ccc(C(=O)NNC(=O)COc2ccc(Cl)cc2C)o1`, the inhibition is -11.3%.

On to `O=C(NCCNC(=O)c1cnccn1)c1ccc(Cl)c(Cl)c1`, for which the inhibition amounted to 5.99%.

Consider `COc1ccc(CC(=O)NNC(=O)c2cnccn2)cc1`, for which the inhibition is -6.37%.

`Cn1nc(C(=O)N2CCOCC2)c2ccccc2c1=O`: the inhibition was -8.35%.

For `O=C(COc1ccccc1-c1ccccc1)c1ccccc1`, the inhibition is 50.1%.

Regarding `COc1cc([C@@H]2CC=C(C(=O)O)[C@H](c3ccccc3)N2S(=O)(=O)c2ccc(C)cc2)cc(OC)c1OC`, the inhibition came out at 12.5%.

With `CCN(CC)C(=O)[C@H]1CC(CC(=O)NCCCOC)C(=O)N2CCc3c([nH]c4ccccc34)[C@]12C` (some centres not stated), the inhibition is -1.9%.

Take `CC(=O)N1CCN(c2ccccc2NC(=O)COc2cc(C)ccc2C(C)C)CC1`: the inhibition amounted to 34.3%.

For `CCOc1ccc(NC(=O)CCCN2C(=O)C(c3ccccc3)Oc3cccnc32)cc1` (configuration not stated), the inhibition is 3.12%.

Regarding `CC1(C)CC(=O)c2c(Cc3ccccc3)noc2C1`, the inhibition was 3.41%.

For `CCN(CC)CCn1c2c(c(SCC(=O)NCc3ccccc3)nc1=O)CCC2`, the inhibition came to 8.95%.

Turning to `Cc1ccc(S(=O)(=O)NCC(=O)NCC(=O)N(C)Cc2ccc3ccccc3c2)cc1C`, the inhibition turned out to be 31.9%.

For the compound `Cc1cc(Br)ccc1OCC(=O)NNC(=O)CCc1ccccc1`, the inhibition amounted to 29%.

Turning to `CCc1ccc(OCC(=O)NC(=S)Nc2ccc(F)cc2)c(Br)c1`, the inhibition worked out at 9.95%.

For the compound `O=C(COc1ccc(Cl)cc1Br)Nc1ccncc1`, the inhibition came out at 69.3%.

In the case of `Cc1cc(Br)ccc1OCC(=O)NNC(=O)Cc1ccccc1`, the inhibition is -15.6%.

Turning to `CCCc1nc2oc3c(NCCOCCO)ncnc3c2c2c1COC(C)(C)C2`, the inhibition is -8.1%.

As for `CCCN(CC(=O)Nc1ccc(F)c(F)c1F)CC(=O)Nc1c(C)n(C)n(-c2ccccc2)c1=O`, the inhibition amounted to 37.8%.

Turning to `COc1ccccc1-n1nnnc1SCC(=O)NC1CCCCC1`, the inhibition was determined as 2.38%.

As to `Cc1[nH]c(C)c(S(=O)(=O)Nc2cccc(Cl)c2C)c1C(=O)N1CCCC1`, the inhibition was 6.67%.

With `Cc1ccsc1/C=N/NC(=O)CN1CCN(Cc2ccccc2)CC1`, the inhibition was -0.88%.

Regarding `O=C(NCC1CCCO1)NC12CC3CC(CC(C3)C1)C2` (configuration not stated), the inhibition was -2.4%.

Take `O=C(COc1ccccc1[N+](=O)[O-])N/N=C/C=C/c1ccco1`: the inhibition was found to be 12.5%.

`COc1ccc(C(=O)NCC(=O)N/N=C/c2ccc(C)o2)cc1OC`: the inhibition is 24.5%.

Consider `CCCCCC(=O)N/N=C/c1ccc([N+](=O)[O-])o1`, for which the inhibition came to 73.3%.

As for `COc1ccc(C(=O)NCC(=O)N/N=C/c2ccco2)cc1OC`, the inhibition is -11.6%.

For the compound `COC(=O)N/N=C/c1ccc([N+](=O)[O-])o1`, the inhibition came out at 70.7%.

As for `CCOC(=O)N/N=C\c1ccc([N+](=O)[O-])o1`, the inhibition was 59.1%.

For the compound `Cc1ccccc1OCC(=O)N/N=C/C=C/c1ccccc1`, the inhibition is -6.11%.

For the compound `Cc1cc(C)cc(OCC(=O)N/N=C/c2ccco2)c1`, the inhibition was 9.16%.

Consider `COc1ccc(CN2CCNC(=O)C2CC(=O)N(C)Cc2nccn2C)cc1OC` (configuration not stated), for which the inhibition is -4.39%.

Turning to `NS(=O)(=O)c1ccc(CNC(=O)c2ccc3c(c2)OCO3)cc1`, the inhibition is -8.29%.

On to `CC1CCC2C(=O)N(c3cccc(C(=O)Nc4ccc(F)cc4)c3)C(=O)C2C1` (configuration not stated), for which the inhibition was found to be 0.0133%.

Consider `Cc1cc(C)c[n+](CC(=O)c2ccc(C)c([N+](=O)[O-])c2)c1`, for which the inhibition amounted to 11.3%.

In the case of `COc1ccc(Cl)cc1NC(=O)CN(C)C(=O)/C=C/c1ccco1`, the inhibition is 25.2%.

For the compound `CCc1nc2ccccc2n1CC(=O)N1CCN(S(=O)(=O)c2cccc(C(F)(F)F)c2)CC1`, the inhibition was determined as 11.4%.

As to `Cc1ccc(NC(=O)C2CCN(C(=O)c3ccc(Cl)cc3)CC2)nc1`, the inhibition was 11.3%.

On to `C/C(=N\Nc1ccc(Cl)cc1)c1ccncc1`, for which the inhibition is 31.7%.

As for `Cc1ccc(NC(=O)CCC(=O)N/N=C/c2ccc([N+](=O)[O-])o2)cc1C`, the inhibition is 8.35%.

For the compound `CCCOc1ccc(CCC(=O)N/N=C/c2ccco2)cc1`, the inhibition was found to be 64.4%.

Regarding `CCCC(=O)Nc1ccc(C(=O)N/N=C/c2ccc([N+](=O)[O-])o2)cc1`, the inhibition was 77.6%.

Consider `CCCOc1ccc(CCC(=O)N/N=C/c2ccncc2)cc1`, for which the inhibition is 25.7%.

With `Cc1ccc(OCC(=O)N/N=C/c2ccco2)cc1`, the inhibition came to 36.5%.

As for `Cc1ccccc1OCC(=O)N/N=C/c1ccc([N+](=O)[O-])o1`, the inhibition is 78.1%.

With `O=S(=O)(Nc1ccc(Nc2ccccc2)cc1)c1ccc(F)cc1`, the inhibition came to 45.8%.

With `O=C(COC(=O)c1ccc2ncsc2c1)NCc1ccccc1Cl`, the inhibition worked out at 19.4%.

Take `CC(=O)Nc1ccc(S(=O)(=O)N2CCSC2C(=O)O)cc1` (configuration not stated): the inhibition worked out at 1.73%.

Regarding `CCN(CC)S(=O)(=O)c1ccc(Oc2ccccc2)cc1`, the inhibition is 30.3%.

Take `COc1ccc2c(Cl)c(C(=O)N/N=C/c3c(C)[nH]c4ccccc34)sc2c1`: the inhibition was -5.52%.

Turning to `CC(C)C(c1nnnn1Cc1ccccc1)N1CCc2ccccc2C1` (configuration not stated), the inhibition was 11%.

On to `Cc1cccc(N2C(=O)/C(=C/c3ccccn3)SC2=S)c1`, for which the inhibition worked out at 0.34%.

Consider `Cc1ccc(C)c2[nH]c(=O)c(CCNC(=O)c3ccc(Br)o3)cc12`, for which the inhibition was -3.61%.

As to `COc1ccc(CCNC(=O)COc2ccc(-c3ccc(C)cc3)cc2)cc1OC`, the inhibition was found to be 25.9%.

For the compound `O=C(Nc1ccc(Cl)c(Cl)c1)Nc1ccc(Br)cc1F`, the inhibition stood at 75.2%.

With `O=[N+]([O-])c1cccc(-c2nnnn2-c2cccc(F)c2)c1`, the inhibition was -0.82%.

As for `O=[N+]([O-])c1ccc(-n2nnnc2-c2ccccc2)cc1`, the inhibition is -9.53%.

For `CC(C)[C@H](NC(=O)C1CCN(S(=O)(=O)c2ccc(F)cc2)CC1)C(=O)NCc1ccco1`, the inhibition came to 8.72%.
